In the supplement of paper PMC4237247:

Tested on: HeLa
Test: percent cells in G2/M phase; higher = more G2/M arrest
Details: 10 µM; 20 h; hit class: G2/M-phase inhibitor
Protocol: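 HTS of 79,827 drug-like compounds at 10 uM. HeLa cells in 384-well plates were treated for 20 h, fixed, stained with Vybrant DyeCycle Green and scanned on an Acumen eX3 cytometer to give per-well cell cycle profiles. Only G2/M hits (>=67% G2/M) are listed.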

Row | SMILES | percent cells in G2/M phase
1 | CN1Cc2c(ccc3c2OCO3)[C@@H]2[C@H]1c1cc3c(cc1C[C@@H]2O)OCO3 [Chelidonine monohydrate (+)] | 72%
